Test results as given in PubChem BioAssay AID1159580 (chemical genetic matrix, 2015).
Several values for one entry are separate records, joined by “and”; a condition that tells them apart may be missing. Identical values can stand only once. Among all 5,500 compounds or so, about 2,000 (36%) were called active. Another 18% or so got no clear call; they are omitted. Rule as the data show it: active = normalized growth mostly below about 0.91 (no sharp cut-off); inconclusive = no clear call, values can overlap the other calls; inactive = mostly above about 0.92. Some of the results follow.

Test: chemical genetic growth profiling, strain panel (AID 1159580);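 also: tested at 20 µM; growth read once vehicle control cultures reached saturation at 30 °C; 1 = growth at the plate median or of vehicle wells; lower values mean less growth of the strain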
Conditions: S. cerevisiae deletion strains, growth OD

Measured: normalized growth

C[C@@H]1CC[C@@]2(OC1)OC1CC3C4CC=C5C[C@@H](O)CC[C@]5(C)C4CC[C@]3(C)C1[C@@H]2C (some centres not stated)
inactive: locus YAL021C, strain ccr4, stronger effect = lower value 1.02 | locus YAL026C, strain drs2, stronger effect = lower value 1.01 | locus YAL030W, strain snc1, stronger effect = lower value 0.996 | locus YBL061C, strain skt5, stronger effect = lower value 0.996 | locus YBR009C, strain hhf1, stronger effect = lower value 1.01 | locus YBR021W, strain FUR4, stronger effect = lower value 1.06 | locus YBR023C, strain chs3, stronger effect = lower value 1 | locus YBR171W, strain sec66, stronger effect = lower value 1 | locus YBR229C, strain ROT2, stronger effect = lower value 1 | locus YBR231C, strain swc5, stronger effect = lower value 0.996 | locus YBR279W, strain paf1, stronger effect = lower value 1 | locus YCL011C, strain gbp2, stronger effect = lower value 1.01 | locus YCL016C, strain dcc1, stronger effect = lower value 0.996 | locus YCL029C, strain bik1, stronger effect = lower value 0.965 | locus YCL061C, strain MRC1, stronger effect = lower value 0.999 | locus YCL069W, strain vba3, stronger effect = lower value 0.995 | locus YCR088W, strain abp1, stronger effect = lower value 1 | locus YDL005C, strain med2, stronger effect = lower value 1 | locus YDL035C, strain GPR1, stronger effect = lower value 1.02 | locus YDL040C, strain nat1, stronger effect = lower value 1 | locus YDL074C, strain BRE1, stronger effect = lower value 1.02 | locus YDL101C, strain DUN1, stronger effect = lower value 0.99 | locus YDL134C, strain PPH21, stronger effect = lower value 0.977 | locus YDL185W, strain tfp1, stronger effect = lower value 0.959 | locus YDL192W, strain arf1, stronger effect = lower value 0.981 | locus YDR001C, strain nth1, stronger effect = lower value 1 | locus YDR069C, strain doa4, stronger effect = lower value 1.01 | locus YDR101C, strain arx1, stronger effect = lower value 0.997 | locus YDR137W, strain rgp1, stronger effect = lower value 0.991 | locus YDR150W, strain NUM1, stronger effect = lower value 0.995 | locus YDR159W, strain sac3, stronger effect = lower value 0.997 | locus YDR162C, strain NBP2, stronger effect = lower value 1.01 | locus YDR195W, strain ref2 0.991 | locus YDR297W, strain sur2, stronger effect = lower value 1.01 | locus YDR318W, strain mcm21, stronger effect = lower value 0.972 | locus YDR334W, strain swr1, stronger effect = lower value 1.01 | locus YDR335W, strain msn5, stronger effect = lower value 1 | locus YDR388W, stronger effect = lower value 0.976 | locus YDR392W, strain spt3, stronger effect = lower value 0.985 | locus YDR502C, strain sam2, stronger effect = lower value 0.986 | locus YEL003W, strain gim4, stronger effect = lower value 1 | locus YEL037C, strain rad23, stronger effect = lower value 0.994 | locus YEL061C, strain CIN8 (second series), stronger effect = lower value 1.01 | locus YER015W, strain faa2, stronger effect = lower value 0.979 | locus YER016W, strain bim1, stronger effect = lower value 0.993 | locus YER110C, stronger effect = lower value 0.969 | locus YER111C, strain swi4, stronger effect = lower value 1.01 | locus YER155C, strain BEM2 (second series), stronger effect = lower value 1.02 | locus YER155C, strain BEM2, stronger effect = lower value 1 | locus YER167W, strain BCK2, stronger effect = lower value 1.01 | locus YFR010W, strain ubp6, stronger effect = lower value 1.01 | locus YGL078C, strain dbp3, stronger effect = lower value 0.973 | locus YGL086W, strain mad1, stronger effect = lower value 0.997 | locus YGL167C, strain pmr1, stronger effect = lower value 0.994 | locus YGL173C, strain kem1, stronger effect = lower value 1.01 | locus YGL227W, strain vid30, stronger effect = lower value 0.978 | locus YGL240W, strain doc1, stronger effect = lower value 0.985 | locus YGL248W, strain PDE1, stronger effect = lower value 1.01 | locus YGL253W, strain hxk2, stronger effect = lower value 1.01 | locus YGR078C, strain PAC10, stronger effect = lower value 0.982 | locus YGR135W, strain pre9, stronger effect = lower value 0.951 | locus YGR252W, strain gcn5, stronger effect = lower value 0.989 | locus YHR013C, strain ard1, stronger effect = lower value 0.986 | locus YHR027C, strain rpn1, stronger effect = lower value 0.986 | locus YHR030C, strain SLT2, stronger effect = lower value 0.994 and 0.991 | locus YHR079C, strain IRE1 (second series), stronger effect = lower value 0.979 | locus YHR079C, strain IRE1, stronger effect = lower value 0.979 | locus YHR094C, strain hxt1, stronger effect = lower value 0.985 | locus YHR129C, strain ARP1, stronger effect = lower value 0.993 | locus YHR142W, strain chs7, stronger effect = lower value 1.01 | locus YHR200W, strain rpn10, stronger effect = lower value 0.999 | locus YIL066C, strain RNR3, stronger effect = lower value 1.01 | locus YIL073C, strain SPO22, stronger effect = lower value 0.882 | locus YIL125W, strain kgd1, stronger effect = lower value 0.985 | locus YIR030C, strain dcg1, stronger effect = lower value 0.96 | locus YJL092W, strain hpr5, stronger effect = lower value 1 | locus YJL095W, strain BCK1 (second series), stronger effect = lower value 0.995 | locus YJL095W, strain BCK1, stronger effect = lower value 0.989 and 0.99 | locus YJL115W, strain asf1, stronger effect = lower value 0.997 | locus YJL129C, strain trk1, stronger effect = lower value 0.97 | locus YJL134W, strain LCB3, stronger effect = lower value 1 | locus YJL154C, strain vps35, stronger effect = lower value 0.998 | locus YJL164C, strain tpk1, stronger effect = lower value 1 | locus YJL166W, strain qcr8, stronger effect = lower value 1.01 | locus YJL168C, strain set2, stronger effect = lower value 0.977 | locus YJL187C, strain SWE1 (second series), stronger effect = lower value 0.988 | locus YJL187C, strain SWE1, stronger effect = lower value 1.02 | locus YJR043C, strain POL32, stronger effect = lower value 1.04 | locus YJR066W, strain TOR1, stronger effect = lower value 0.95 | locus YKL009W, strain mrt4, stronger effect = lower value 0.986 | locus YKL068W, stronger effect = lower value 0.984 | locus YKL085W, strain MDH1 (second series), stronger effect = lower value 0.998 | locus YKL085W, strain MDH1, stronger effect = lower value 0.998 | locus YKL160W, strain elf1, stronger effect = lower value 0.987 | locus YKR001C, strain vps1, stronger effect = lower value 0.985 | locus YKR026C, strain gcn3, stronger effect = lower value 1 | locus YKR091W, strain srl3, stronger effect = lower value 0.996 | locus YLL001W, strain dnm1, stronger effect = lower value 0.997 | locus YLL026W, stronger effect = lower value 1 | locus YLL041C, strain sdh2, stronger effect = lower value 1 | locus YLR027C, strain aat2, stronger effect = lower value 0.993 | locus YLR039C, strain RIC1, stronger effect = lower value 1.05 | locus YLR058C, strain SHM2, stronger effect = lower value 1 | locus YLR102C, strain apc9, stronger effect = lower value 0.986 | locus YLR113W, strain HOG1, stronger effect = lower value 0.964 | locus YLR221C, strain rsa3, stronger effect = lower value 0.989 | locus YLR258W, strain gsy2, stronger effect = lower value 0.995 | locus YLR262C, strain YPT6 (second series), stronger effect = lower value 0.994 | locus YLR262C, strain YPT6, stronger effect = lower value 1.1 | locus YLR268W, strain sec22, stronger effect = lower value 1.01 | locus YLR320W, strain mms22, stronger effect = lower value 0.995 | locus YLR342W, strain FKS1, stronger effect = lower value 0.996 | locus YLR357W, strain rsc2, stronger effect = lower value 1.04 | locus YLR370C, strain arc18, stronger effect = lower value 1 | locus YLR371W, strain rom2, stronger effect = lower value 0.964 | locus YLR384C, strain iki3, stronger effect = lower value 1 | locus YLR418C, strain cdc73, stronger effect = lower value 0.992 | locus YML016C, strain PPZ1, stronger effect = lower value 1.01 | locus YML032C, strain rad52, stronger effect = lower value 0.971 | locus YML120C, strain ndi1, stronger effect = lower value 1 | locus YML124C, strain tub3, stronger effect = lower value 0.978 | locus YMR058W, strain fet3, stronger effect = lower value 1 | locus YMR078C, strain ctf18, stronger effect = lower value 0.951 | locus YMR125W, strain sto1, stronger effect = lower value 0.995 | locus YMR129W, stronger effect = lower value 0.996 | locus YMR205C, strain PFK2, stronger effect = lower value 0.995 | locus YMR223W, strain ubp8, stronger effect = lower value 0.963 | locus YMR231W, strain pep5, stronger effect = lower value 1.02 | locus YMR263W, strain SAP30, stronger effect = lower value 0.988 | locus YMR307W, strain GAS1, stronger effect = lower value 1.24 | locus YNL067W, strain RPL9B, stronger effect = lower value 0.973 | locus YNL071W, strain lat1, stronger effect = lower value 1.01 | locus YNL153C, strain GIM3, stronger effect = lower value 0.99 | locus YNL183C, strain NPR1, stronger effect = lower value 0.964 | locus YNL209W, strain ssb2, stronger effect = lower value 0.997 | locus YNL233W, strain BNI4, stronger effect = lower value 1.01 | locus YNL248C, strain rpa49, stronger effect = lower value 0.999 | locus YNL250W, strain rad50, stronger effect = lower value 0.954 | locus YNL271C, strain bni1, stronger effect = lower value 0.986 | locus YNL298W, strain CLA4, stronger effect = lower value 0.977 | locus YNL307C, strain MCK1, stronger effect = lower value 0.992 | locus YNL322C, strain KRE1 (second series), stronger effect = lower value 0.997 | locus YNR049C, strain mso1, stronger effect = lower value 1 | locus YNR052C, strain pop2, stronger effect = lower value 0.968 | locus YOL012C, strain htz1 1.17 | locus YOL147C, strain pex11, stronger effect = lower value 0.979 | locus YOR001W, strain rrp6, stronger effect = lower value 0.982 | locus YOR061W, strain CKA2, stronger effect = lower value 1.01 | locus YOR069W, strain VPS5, stronger effect = lower value 0.996 | locus YOR070C, strain gyp1, stronger effect = lower value 0.985 | locus YOR080W, strain dia2, stronger effect = lower value 0.999 | locus YOR083W, strain WHI5, stronger effect = lower value 0.983 | locus YOR106W, strain vam3, stronger effect = lower value 0.994 | locus YOR136W, strain idh2, stronger effect = lower value 0.989 | locus YOR144C, strain elg1, stronger effect = lower value 0.99 | locus YOR184W, strain ser1, stronger effect = lower value 1.03 | locus YOR231W, strain MKK1, stronger effect = lower value 0.988 | locus YOR265W, strain rbl2, stronger effect = lower value 1.01 | locus YOR270C, strain vph1, stronger effect = lower value 0.999 | locus YOR290C, strain snf2, stronger effect = lower value 0.949 | locus YOR316C, strain cot1, stronger effect = lower value 0.974 | locus YPL051W, strain arl3, stronger effect = lower value 0.999 | locus YPL055C, strain LGE1, stronger effect = lower value 1.03 | locus YPL078C, strain atp4, stronger effect = lower value 1.01 | locus YPL106C, strain sse1, stronger effect = lower value 1.02 | locus YPL240C, strain hsp82, stronger effect = lower value 0.986 | locus YPL256C, strain CLN2, stronger effect = lower value 0.974 | locus YPR119W, strain clb2, stronger effect = lower value 0.967 | locus YPR141C, strain kar3, stronger effect = lower value 0.951 | locus YPR163C, strain tif3, stronger effect = lower value 0.969 | locus YPR167C, strain met16, stronger effect = lower value 0.983 | strain wtn01, stronger effect = lower value 1.01
